Activity calls are given as the source filed them. The calls were made as follows: active = hit-call score of the fitted dose curve at least 0.9, where 1 is the maximum; inactive = score below 0.9.

The nature of this test: CCTE_Mundy_HCI_iCellGABA_NOG_NeuronCount: CCTE's Neurite Outgrowth Assay in iCellGABA cells for Neuron Count, Mundy Lab. How it is done: CCTE_Mundy_HCI_iCellGABA_NOG is a multiplexed, cell-based-readout assay that uses iCell GABANeurons from FUJIFILM Cellular Dynamics, Inc. (FCDI), human GABAergic enriched neurons derived from induced pluripotent stem (iPS) cells, with measurements taken at 50.33 hours after chemical dosing in a microplate: 96-well plate.CCTE_Mundy_HCI_iCellGABA_NOG_NeuronCount is one of four components of the CCTE_Mundy_HCI_iCellGABA_NOG assay. It measures cell viability related to number of neurons using High Content Imaging of fluorescently labelled markers.Data from the assay component CCTE_Mundy_HCI_iCellGABA_NOG_NeuronCount was analyzed at the endpoint CCTE_Mundy_HCI_iCellGABA_NOG_NeuronCount in the positive analysis fitting direction relative to DMSO as the negative control and baseline of activity. Using a type of viability reporter, loss-of-signal activity can be used to understand developmental effects.
Exposure starts 2 hours post-plating by adding 10 ul of the working solution to 90 ul of media in the wells for a 1/10 dilution. Forty-eight hours after chemical treatment cells are fixed by direct addition of 100 ul of warm (37C) Dulbecco's phosphate buffered saline (DPBS) fixative solution containing 8% paraformaldehyde, 8% sucrose, and 0.1% of 3 mg/ml Hoechst 33342 into each well. Primary antibodies are prepared by dilution in Immunocytochemical Staining Buffer (ISB), 10X Dulbecco's PBS, 0.1% Saponin, 5% Bovine Serum Albumin, 0.5% NaN3 (Sodium Azide) and betaIII-tubulin (rabbit anti-betaIII-tubulin, 1:800) followed by Alexa Fluor-488 secondary (1:500) to label neuronal cell bodies and neurites. A Cellomics ArrayScan VTi HCS Reader is used for automated image acquisition and analysis of neurite outgrowth.
Regarding `CCOP(=S)(OCC)Oc1ccc2c(C)c(Cl)c(=O)oc2c1`, the AC50 was 23.4 µM (active).

As for `COP(=O)(OC)OC=C(Cl)Cl`, the call was inactive.

Consider `CCOP(=S)(OCC)Oc1cc(C)nc(C(C)C)n1`, for which the compound was classed as inactive.

As for `CCCSP(=O)(OCC)Oc1ccc(Br)cc1Cl` (stereo unspecified), the call was inactive.

As to `CCOP(=S)(OCC)SCSC(C)(C)C`, the AC50 is 9.92 µM (active).

Regarding `CNC(=O)CSP(=S)(OC)OC`, the compound was classed as inactive.

For `CCCCSP(=O)(SCCCC)SCCCC`, the AC50 was 9.92 µM (active).

Regarding `CCOC(=O)CC(SP(=O)(OC)OC)C(=O)OCC` (stereo unspecified), the compound was called inactive.

Take `CCOP(=O)(OCC)Oc1nc(Cl)c(Cl)cc1Cl`: the outcome was inactive.

`CNC(=O)CSP(=O)(OC)OC`: the AC50 was 18.9 µM (active).

Turning to `CCOP(=O)(OCC)Oc1cc(C)nc(C(C)C)n1`, the outcome was inactive.

Consider `CCOP(=S)(Oc1cnc(C(C)(C)C)nc1)OC(C)C` (stereo unspecified), for which the call was inactive.

On to `COP(=O)(OC)O/C(C)=C/C(=O)N(C)C`, for which the compound was classed as inactive.

As for `COP(=O)(OC)C(O)C(Cl)(Cl)Cl` (stereo unspecified), the AC50 was 0.205 µM (active).

`CCOP(=S)(OCC)Oc1nc(Cl)c(Cl)cc1Cl`: the AC50 was 9.92 µM (active).

As to `CCOP(=S)(OCC)SCSCC`, the AC50 was 0.316 µM (active).

Take `CCN(CC)c1nc(C)cc(OP(=S)(OC)OC)n1`: the AC50 was 19.1 µM (active).

Take `COP(N)(=O)SC` (stereo unspecified): the call was inactive.

As to `CCOP(=S)(OCC)OC(Cl)C(Cl)(Cl)Cl` (stereo unspecified), the AC50 was 9.92 µM (active).

With `CCCSP(=O)(OCC)SCCC`, the call was inactive.

As for `CCOP(=O)(SC(C)CC)N1CCSC1=O` (stereo unspecified), the call was inactive.

For the compound `CCOC(=O)CC(SP(=S)(OC)OC)C(=O)OCC` (stereo unspecified), the half-maximal activity concentration (AC50) was 50 µM (active).

With `COP(=O)(NC(C)=O)SC` (stereo unspecified), the call was inactive.

Consider `COP(=O)(OC)O/C(=C\Cl)c1cc(Cl)c(Cl)cc1Cl`, for which the compound was called inactive.

`COP(=O)(OC)OC(Br)C(Cl)(Cl)Br` (stereo unspecified): the AC50 is 9.92 µM (active).

Regarding `COP(=S)(OC)SCN1C(=O)c2ccccc2C1=O`, the AC50 is 9.92 µM (active).

The values above are taken from PubChem BioAssay AID2284365 (EPA ToxCast).
